One experiment addresses POU1 (OCT1 POU domain) (human, UniProt P14859 260-458). Description: EMSA-SELEX-seq; no BOB1; 20 mM Tris-HCl pH 7.6, 140 mM NaCl, 10% glycerol, 0.5 mM EDTA, 0.05% Triton X-100, 0.1 mg/mL BSA, 0.1 mg/mL poly(dI-dC), 5 mM DTT, room temperature, 20 min; high values mean tight binding. The following applies: protein: recombinant; dsDNA, one strand shown. A digest of the protocol: (§1)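 After expression in E. coli BL21, tagged POU-domain proteins were purified under denaturing conditions and then renatured. Each binding reaction held 30 ng protein and 300 ng of a PCR-amplified double-stranded random 35-nt library in 20 μL Tris–HCl pH 7.6 binding buffer, with or without 28 ng coactivator protein, for 20 min at RT. Bands holding complexes were cut from native 6% PAGE, eluted and PCR-amplified across four rounds, and the output was Illumina-sequenced. The value given for binding preference is the share, in percent, of sequenced 8-mers fitting a motif pattern.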
A general note: Mobility shift assays separate free from complexed probe on a gel.

Another experiment deals with T1, POU2 (OCT2 POU domain) (human, UniProt P09086 175-386).
T1 sequence: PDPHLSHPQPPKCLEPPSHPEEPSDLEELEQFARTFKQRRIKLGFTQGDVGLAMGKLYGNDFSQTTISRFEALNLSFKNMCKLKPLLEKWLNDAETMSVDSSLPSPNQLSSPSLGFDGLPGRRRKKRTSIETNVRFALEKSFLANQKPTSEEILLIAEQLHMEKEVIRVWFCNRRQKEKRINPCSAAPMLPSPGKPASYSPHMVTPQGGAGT
The description is as above. Particulars: protein: recombinant; dsDNA, one strand shown. Put shortly: as §1

For experiment [1], the target named is POU1 (OCT1 POU domain);BOB1 (OBF1, OCA-B) (human;human, UniProt P14859;Q16633 260-458;1-256, |). Description: EMSA-SELEX-seq; with BOB1 (ternary complex band); 20 mM Tris-HCl pH 7.6, 140 mM NaCl, 10% glycerol, 0.5 mM EDTA, 0.05% Triton X-100, 0.1 mg/mL BSA, 0.1 mg/mL poly(dI-dC), 5 mM DTT, room temperature, 20 min; high values mean tight binding. Particulars: protein: recombinant;recombinant; copies: 1;1; dsDNA, one strand shown. A digest of the protocol: as §1

In experiment [2] the target is T2, POU2 (OCT2 POU domain);BOB1 (OBF1, OCA-B) (human;human, UniProt P09086;Q16633 175-386;1-256, |).
T2 sequence 1: T1 sequence
T2 sequence 2: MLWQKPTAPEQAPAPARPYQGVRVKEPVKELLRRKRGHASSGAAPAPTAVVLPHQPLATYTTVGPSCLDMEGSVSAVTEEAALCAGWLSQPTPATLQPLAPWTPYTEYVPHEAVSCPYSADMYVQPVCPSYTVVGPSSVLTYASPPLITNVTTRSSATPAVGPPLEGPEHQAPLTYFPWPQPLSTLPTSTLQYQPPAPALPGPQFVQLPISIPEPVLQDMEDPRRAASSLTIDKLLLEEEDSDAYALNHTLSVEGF
Described as above. The following applies: protein: recombinant;recombinant; copies: 1;1; dsDNA, one strand shown. A digest of the protocol: as §1

Results on 16 sequences are retold here after paper PMC10812921, “Transcriptional Coactivator BOB1 (OBF1, OCA-B) Modulates the Specificity of DNA Recognition by the POU-Domain Factors OCT1 and OCT2 in a Monomeric Configuration”.

POU1 (OCT1 POU domain), sequence (P14859 260-458): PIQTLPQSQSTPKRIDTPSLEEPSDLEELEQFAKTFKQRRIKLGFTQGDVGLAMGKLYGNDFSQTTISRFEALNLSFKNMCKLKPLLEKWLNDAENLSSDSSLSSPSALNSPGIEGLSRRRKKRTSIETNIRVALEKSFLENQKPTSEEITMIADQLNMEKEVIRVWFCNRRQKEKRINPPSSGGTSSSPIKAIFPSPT

On to AGTGCAAT, for which the binding signal with POU1 (OCT1 POU domain) was 0.0347 % of ANNNNAAN 8-mers; in the experiment with POU2 (OCT2 POU domain) it was 0.0455 % of ANNNNAAN 8-mers; in experiment [1] it was 0.0367 % of ANNNNAAN 8-mers; in experiment [2], 0.0396 % of ANNNNAAN 8-mers.

For the sequence AACCGAAC, the binding signal with POU1 (OCT1 POU domain) was 0.013 % of ANNNNAAN 8-mers; with POU2 (OCT2 POU domain) it was 0.0173 % of ANNNNAAN 8-mers; in experiment [1], 0.0117 % of ANNNNAAN 8-mers; in experiment [2], 0.0198 % of ANNNNAAN 8-mers.

As to ATAATAAA, the binding signal with POU1 (OCT1 POU domain) was 0.194 % of ANNNNAAN 8-mers; with POU2 (OCT2 POU domain), 0.251 % of ANNNNAAN 8-mers; in experiment [1], 0.117 % of ANNNNAAN 8-mers; in experiment [2], 0.0999 % of ANNNNAAN 8-mers.

With AGACAAAA, the binding signal in the experiment with POU1 (OCT1 POU domain) was 0.0675 % of ANNNNAAN 8-mers; with POU2 (OCT2 POU domain), 0.0489 % of ANNNNAAN 8-mers; in experiment [1], 0.0808 % of ANNNNAAN 8-mers; in experiment [2] it was 0.0322 % of ANNNNAAN 8-mers.

Regarding AGCTGAAT, the binding signal with POU1 (OCT1 POU domain) was 0.0561 % of ANNNNAAN 8-mers; with POU2 (OCT2 POU domain), 0.0725 % of ANNNNAAN 8-mers; in experiment [1] it was 0.0492 % of ANNNNAAN 8-mers; in experiment [2] it was 0.0471 % of ANNNNAAN 8-mers.

Regarding ACTACAAA, the binding signal was 0.0214 % of ANNNNAAN 8-mers in the experiment with POU1 (OCT1 POU domain), 0.0391 % of ANNNNAAN 8-mers with POU2 (OCT2 POU domain), 0.0285 % of ANNNNAAN 8-mers in experiment [1] and 0.0256 % of ANNNNAAN 8-mers in experiment [2].

For the sequence AATCAAAT, the binding signal is 0.295 % of ANNNNAAN 8-mers with POU1 (OCT1 POU domain), 0.212 % of ANNNNAAN 8-mers with POU2 (OCT2 POU domain), 0.419 % of ANNNNAAN 8-mers in experiment [1] and 0.301 % of ANNNNAAN 8-mers in experiment [2].

Take ACCTTAAC: the binding signal in the experiment with POU1 (OCT1 POU domain) was 0.0118 % of ANNNNAAN 8-mers; with POU2 (OCT2 POU domain), 0.0173 % of ANNNNAAN 8-mers; in experiment [1] it was 0.0152 % of ANNNNAAN 8-mers; in experiment [2], 0.0149 % of ANNNNAAN 8-mers.

As to ATTCGAAA, the binding signal in the experiment with POU1 (OCT1 POU domain) is 0.0725 % of ANNNNAAN 8-mers; with POU2 (OCT2 POU domain), 0.0783 % of ANNNNAAN 8-mers; in experiment [1] it was 0.0605 % of ANNNNAAN 8-mers; in experiment [2] it was 0.0578 % of ANNNNAAN 8-mers.

On to ACGATAAG, for which the binding signal with POU1 (OCT1 POU domain) was 0.0275 % of ANNNNAAN 8-mers; with POU2 (OCT2 POU domain), 0.0311 % of ANNNNAAN 8-mers; in experiment [1], 0.0215 % of ANNNNAAN 8-mers; in experiment [2], 0.0314 % of ANNNNAAN 8-mers.

Regarding AAGCGAAA, the binding signal in the experiment with POU1 (OCT1 POU domain) was 0.0358 % of ANNNNAAN 8-mers; with POU2 (OCT2 POU domain), 0.0391 % of ANNNNAAN 8-mers; in experiment [1], 0.0429 % of ANNNNAAN 8-mers; in experiment [2], 0.0289 % of ANNNNAAN 8-mers.

As to ATTGAAAC, the binding signal with POU1 (OCT1 POU domain) was 0.0431 % of ANNNNAAN 8-mers; with POU2 (OCT2 POU domain), 0.0322 % of ANNNNAAN 8-mers; in experiment [1] it was 0.0406 % of ANNNNAAN 8-mers; in experiment [2], 0.0396 % of ANNNNAAN 8-mers.

On to ATATAAAG, for which the binding signal in the experiment with POU1 (OCT1 POU domain) was 0.0725 % of ANNNNAAN 8-mers; with POU2 (OCT2 POU domain), 0.088 % of ANNNNAAN 8-mers; in experiment [1], 0.0597 % of ANNNNAAN 8-mers; in experiment [2], 0.0603 % of ANNNNAAN 8-mers.

For the sequence ATAAAAAT, the binding signal in the experiment with POU1 (OCT1 POU domain) is 0.131 % of ANNNNAAN 8-mers; with POU2 (OCT2 POU domain) it was 0.125 % of ANNNNAAN 8-mers; in experiment [1] it was 0.114 % of ANNNNAAN 8-mers; in experiment [2] it was 0.09 % of ANNNNAAN 8-mers.

Regarding AATTCAAT, the binding signal in the experiment with POU1 (OCT1 POU domain) was 0.121 % of ANNNNAAN 8-mers; with POU2 (OCT2 POU domain), 0.125 % of ANNNNAAN 8-mers; in experiment [1], 0.0948 % of ANNNNAAN 8-mers; in experiment [2], 0.125 % of ANNNNAAN 8-mers.

On to ATCTTAAA, for which the binding signal with POU1 (OCT1 POU domain) was 0.0648 % of ANNNNAAN 8-mers; with POU2 (OCT2 POU domain) it was 0.0552 % of ANNNNAAN 8-mers; in experiment [1], 0.0515 % of ANNNNAAN 8-mers; in experiment [2] it was 0.0636 % of ANNNNAAN 8-mers.
